Experiments:
Format in all cases: functional
[1] = test system: Plasmodium falciparum; test: GSK_TCMDC: Inhibition of Plasmodium falciparum 3D7 in whole red blood cells, using parasite LDH activity as an index of growth. Test compounds present at 2uM
[2] = test system: Plasmodium falciparum; test: GSK_TCMDC: Inhibition of Plasmodium falciparum Dd2 in whole red blood cells, using parasite LDH activity as an index of growth. Test compounds present at 2uM
[3] = test system: HepG2; test: GSK_TCMDC: Percent inhibition of human HepG2 cell line. Test compounds present at 10uM.

Compound | Inhibition [1] | Inhibition [2] | Inhibition [3]
COc1cccc(CNC(=O)c2cccc(-c3cccc(CN4CCC(N5CCCC5)CC4)c3)n2)c1.O=C(O)C(F)(F)F | 100% | 76% | 22%
O=C(/C=C/c1ccc(Cl)c(Cl)c1)NCCCCCCN1CCN(C(=O)Nc2ccc(C(F)(F)F)cc2)CC1 | 100% | 44% | 42%
COc1ccc(Cn2c(Nc3cccc(C(F)(F)F)c3)nc3ccc(C(=O)NCCN4CCCC4)cc32)cc1Cl | 100% | 6% | 14%
O=C(Nc1cccc(-c2nn3ccccc3c2-c2ccnc(Nc3ccccc3)n2)c1)c1cc(F)ccc1F | 98% | 75% | 8%
Cc1ccc(-n2cc(CNCC3CCN(CCO)CC3)c(-c3ccc(F)cc3)n2)cc1 | 91% | 18% | 29%
CN(C)C(=O)n1cnc(S(=O)(=O)N(C)c2ccc(Cl)cc2)n1.Cl | 88% | 80% | 7%
Cc1ccc2c(=NN=Cc3cccc(Cl)c3)cc(C)[nH]c2c1 | 96% | 52% | 50%
COc1ccc(CNCc2ccccc2)cc1-c1ccc(S(=O)(=O)NCCN2CCCC2)c(C)c1.O=C(O)C(F)(F)F | 99% | 50% | 33%
COc1ccc(-c2ccccc2CNC2Cc3ccccc3C2)cc1S(=O)(=O)NCCN1CCCC1.O=C(O)C(F)(F)F | 96% | 47% | 18%
CCn1c(-c2nonc2N)nc2c(C#CC(C)(C)O)ncc(OCCNCCc3ccc(OC)cc3)c21.O=C(O)C(F)(F)F | 91% | 44% | 4%
